# Compounds with a hit are over-represented: about 3.4% of the library has one in this group of screens.
# ADAM17 inh: ADAM17 inhibition, QFRET primary screen; P78536; recombinant ADAM17, EDANS/DABCYL FRET peptide cleavage; inhibition, % at 6.95 µM; 0.83% of 370,000 active; AID 720648;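 active = inhibition above the mean of compounds lying between control limits plus 3 SD, set per campaign, cut at about 8.5% in these data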
# NRP1-CendR mod: modulators of CendR peptide binding to human neuropilin-1. inhibition, % at 25 µM. 0.85% of 360,000 active. FAM-RPARPAR peptide binding to NRP-1, fluorescence polarization. AID 602438;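 active = inhibition or corrected inhibition above about 18%, plus a signal ratio from 0.5 to 1.5, limit read from the data, passing the limit was not always enough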
# ADAM10 inh: inhibits human ADAM10; recombinant ADAM10, EDANS/DABCYL FRET peptide cleavage, 3 h; 0.62% of 370,000 active; AID 720582; inhibition, % at 7 µM;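 active = inhibition above a per-campaign cutoff equal to the mean of compounds falling between control-based bounds plus 3 SD, cut at about 20% in these data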
# proKLK7 act: activates the human kallikrein-7 zymogen | activation, % at 7 µM | purified proKLK7, EDANS-DABCYL substrate fluorescence; 100% is mature enzyme control, 0% vehicle | AID 652039 | P49862 | 0.9% of 370,000 active;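 active = activation above the mean of all tested compounds plus 3 SD, computed per campaign excluding outliers beyond control limits, cut at about 13% in these data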
# Target sequence (P49862 whole entry, looked up): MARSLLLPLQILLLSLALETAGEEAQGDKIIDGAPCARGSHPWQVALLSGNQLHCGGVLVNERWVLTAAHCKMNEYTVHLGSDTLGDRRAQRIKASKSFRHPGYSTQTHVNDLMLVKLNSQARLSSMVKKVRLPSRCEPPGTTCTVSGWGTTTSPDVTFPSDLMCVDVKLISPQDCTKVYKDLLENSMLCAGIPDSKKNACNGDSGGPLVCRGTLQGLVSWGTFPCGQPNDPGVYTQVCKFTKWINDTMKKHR
# HGIII-sPLA2 inh: Inhibits HGIII-sPLA2 liposome hydrolysis, primary screen. AID 743126. QFRET BODIPY PC-A2 liposome hydrolysis, fluorescence. 0.56% of 370,000 active. inhibition, % at 12.2 µM. Q9NZ20;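 active = inhibition above mean plus 3 SD of compounds lying within the high and low control bounds, cut at about 19% in these data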
# ADAM10 ctr: counter-screen for ADAM17 exosite inhibitors: inhibitors of human ADAM10 | shares compounds with ADAM17 inh | inhibition, % at 6.95 µM | recombinant ADAM10, EDANS/DABCYL FRET peptide cleavage, 3 h | 47% of 2,900 active;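 active = mean inhibition over the triplicate runs exceeds the activity threshold set in the earlier primary screen, cut at about 20% in these data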
# ADAM17 confirm: confirmation of inhibitors of human ADAM17; shares compounds with ADAM17 inh; recombinant ADAM17, EDANS/DABCYL QFRET peptide cleavage; inhibition, % at 6.95 µM; 65% of 2,900 active; AID 743257;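 active = mean inhibition across replicates above the hit cutoff set in the primary screen, cut at about 8.5% in these data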
# A number is an active result; 0 = inactive; - = not tested or not shown.
SMILES,ADAM17 inh,NRP1-CendR mod,ADAM10 inh,proKLK7 act,HGIII-sPLA2 inh,ADAM10 ctr,ADAM17 confirm
C#CCNC(=O)C[C@@H]1C(=O)N(CCc2ccc(Cl)cc2)/C2=C/CCCCC[C@@]21C(=O)OCC,0,-,0,0,0,-,-
O=C(NNC(=O)c1csc(-c2ccccc2)n1)c1ccccc1,8.8,0,0,0,0,0,0
CC(CCN1CCC(C(O)(c2ccccc2)c2ccccc2)CC1)Oc1ccc(F)cc1 (centres undefined),0,-,0,0,0,-,-
C[C@H]1[C@@H](OC(=O)NCc2ccccc2)CC[C@@]23CCCN2C(=O)CCC[C@@H]13,0,-,0,-,0,-,-
OCOCCCn1c(C2CCCN2c2nc(-c3ccc(F)cc3)cs2)nc2cc(Cl)c(N3CCCCC3)cc21 (centres undefined),10,0,0,0,0,0,8.7
CCCNc1nc2c(c(=O)[nH]c(=O)n2C)n1CCC(C)C,8.8,0,0,0,0,25,13
CCSc1nsc(NC(=O)Nc2cccc(OC)c2)n1,11,0,0,0,0,0,14
O=S(=O)(c1ccccc1)N1CCC(n2cnc3ccccc32)CC1,9.7,0,0,0,0,0,0
Cc1cc(C)n(-c2nnc3n2N=C(c2ccccc2)CS3)n1,0,0,0,0,0,-,-
Cc1ccc2[nH]c3c(=O)n(CC(=O)NCCCN(C)Cc4ccccc4)ncc3c2c1,0,0,0,0,0,-,-
Nc1[nH]c(C(=O)c2ccccc2)c(-c2cc(F)ccc2Br)c1C(=O)NCCc1c[nH]c2ccccc12,10,-,0,0,0,26,16
CCCNC(=O)c1cc2c(c(-c3cccc(-c4ccc(F)cc4)c3)n1)[C@H](CCO)N(S(=O)C(C)(C)C)C2 (some centres undefined),10.3,0,0,0,0,0,10.4
CCOC(=O)N1CCN(C(=O)C[C@H]2C(=O)N(Cc3ccc(OC)cc3)C3=CCCC[C@@]32C(=O)OCC)CC1,0,-,0,0,0,-,-
CC(CCc1ccccc1)NC(=O)C(Cc1ccccc1)NS(=O)(=O)c1cccs1 (centres undefined),9.8,0,0,0,0,21,9.3
CCN(CC)C(=O)CC[C@H]1CC[C@]2(CCCN(C3CCCCC3)C2)O1,0,-,0,0,0,-,-
CCCCC(=O)N(C)c1c(CC)nc2c(OCC3CCCCC3)cccn12,9.7,0,0,0,0,0,0
O=C1CCN(S(=O)(=O)c2ccccc2)CCN1CCOCc1cccc(F)c1,10,0,0,0,0,0,0
COC(=O)[C@]12C[C@H](CC(=O)N3CCC(c4ccccc4)CC3)C(=O)N(Cc3cccc4ccccc34)C1=C[C@H](C(C)(C)C)O[C@@H]2C,0,-,0,0,0,-,-
O=C(C1CCN(c2cncnc2)CC1)N1CCOCC1,0,-,0,0,0,-,-
COc1ccc(-c2ccc(CN3C(C(C)C)C(=O)N(Cc4cn(Cc5ccco5)nn4)CCS3(=O)=O)cc2)cc1OC (centres undefined),10,0,0,0,0,0,14
CCCN1C(=O)c2ccc(C(=O)Nc3cc(C)on3)cc2C1=O,9.7,0,0,0,0,0,0
Cc1c(C(=O)NCc2n[nH]c(=S)n2-c2ccc(F)cc2)cccc1[N+](=O)[O-],0,0,0,0,0,-,-
OCCCn1c(C2CCCN2c2nc(-c3ccc(F)cc3)cs2)nc2cc(Cl)c(Cl)cc21 (centres undefined),9.5,0,0,0,0,0,11
Cc1cccc(N(CC(=O)Nc2ccccc2-c2ccccc2)S(=O)(=O)c2ccccc2)c1C,9.3,0,0,0,0,28,16
CCOC(=O)c1ccc(NC(=O)C2COc3ccccc3O2)cc1 (centres undefined),0,0,0,0,0,-,-
C(=C\c1ccccc1)/CN1CCN(C(c2cccc3ccccc23)c2nnnn2Cc2ccccc2)CC1 (centres undefined),12,0,0,0,0,23,9.6
Cc1ccc(Cn2cc(COC(=O)N3CCOCC3)nn2)cc1,0,-,0,0,0,-,-
OC(c1ccccc1)(c1ccccc1)C1CCN(CCCNc2cccc(Br)c2)CC1,0,-,0,0,0,-,-
CCOC(=O)[C@]12CCCCC/C=C\1N(CCc1ccc(Cl)cc1)C(=O)[C@H]2CC(=O)NCc1ccc(C)o1,9.4,-,0,0,0,0,0
CN(C)S(=O)(=O)c1ccc(S(=O)(=O)Nc2ccc3c(c2)oc2ccccc23)cc1,9.2,0,0,0,0,34,17

# Bioassay records from PubChem.
